From PubChem BioAssay (NCI)
“And” between values parts separate entries of the source, which are not always exact repeats. Identical values can stand only once. This is part of a sample that, as a whole, favours compounds with a hit. Of some 79,000 tested, about 15% had one in any assay. Some compounds were tested as several samples or in several runs, with calls that do not always agree. The source made the active and inactive calls. Rule as the data show it: active = growth inhibition above about 70%; inactive = the rest.

Experiments:
[1] = NCI Yeast Anticancer Drug Screen. Data for the rad50 strain (AID 155);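 also: 0% = growth of vehicle-only cultures of the same strain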; settings: S. cerevisiae rad50 strain growth inhibition, stronger effect = higher value
Procedure, shortened: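 A DNA repair-deficient yeast mutant serves as the test organism; compound-induced growth inhibition is calculated against vehicle-treated cells.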

[2] = NCI Yeast Anticancer Drug Screen. Data for the mec2-1 strain (AID 157); settings: S. cerevisiae mec2-1 strain, stronger effect = higher value
Procedure, shortened: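 Growth inhibition is read against vehicle-treated controls after compound exposure of the mec2-1 yeast strain, which is defective in DNA damage repair or cell cycle control.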

[3] = NCI Yeast Anticancer Drug Screen. Data for the sgs1 mgt1 strain (AID 161);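 also: 0% = growth of cultures given vehicle only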; settings: S. cerevisiae sgs1 mgt1 strain, stronger effect = higher value
Procedure, shortened: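 This yeast growth screen uses a strain with defined DNA-repair lesions; compound-treated growth is compared with vehicle-treated growth.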

[4] = NCI Yeast Anticancer Drug Screen. Data for the cln2 rad14 strain (AID 165);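 also: 0% = growth equal to vehicle treated cultures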; settings: S. cerevisiae cln2 rad14 strain, stronger effect = higher value
Procedure, shortened: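 Growth inhibition, relative to vehicle-treated controls, is the read-out. The test organism is a yeast strain with defined genetic alterations, cln2 rad14.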

[5] = NCI Yeast Anticancer Drug Screen. Data for the bub3 strain (AID 167); settings: S. cerevisiae bub3 mutant strain, stronger effect = higher value
Procedure, shortened: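 Inhibition values come from growth of compound-treated mutant yeast normalised to vehicle-treated controls.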

[6] = NCI Yeast Anticancer Drug Screen. Data for the mlh1 rad18 strain (AID 175); settings: S. cerevisiae mlh1 rad18 strain growth inhibition, stronger effect = higher value
Procedure, shortened: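 Cells of a genetically altered yeast strain, deficient in DNA damage repair, were treated with compound. Their growth was then compared with that of vehicle-treated cultures to give inhibition.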

[7] = at 5.0 µM (retest, dose inferred, filed as 0.5)
[8] = at 50.0 µM (retest, dose inferred, filed as 5.0)

Row | SMILES | growth inhibition [1, 7] | growth inhibition [1, 8] | growth inhibition ([1]; at 50.0 µM) | growth inhibition [2, 7] | growth inhibition [2, 8] | growth inhibition ([2]; at 50.0 µM) | growth inhibition [3, 7] | growth inhibition [3, 8] | growth inhibition ([3]; at 50.0 µM) | growth inhibition [4, 7] | growth inhibition [4, 8] | growth inhibition ([4]; at 50.0 µM) | growth inhibition [5, 7] | growth inhibition [5, 8] | growth inhibition ([5]; at 50.0 µM) | growth inhibition [6, 7] | growth inhibition [6, 8] | growth inhibition ([6]; at 50.0 µM)
1 | C=CC(=O)OCCOc1ccc(Cl)cc1Cl | 1% (inactive) | 98% (active) | 57.2% (inactive) | 2% (inactive) | 99% (active) | 30.4% (inactive) | 6% (inactive) | 98% (active) | 73.2% (active) | -1% (inactive) | 94% (active) | -28.1% (inactive) | 12% (inactive) | 97% (active) | 24.2% (inactive) | 24% (inactive) | 98% (active) | 83.9% (active)
2 | Clc1ccc2c(c1)[nH]c1c2nc2ccccn21 | 21% (inactive) | 95% (active) | 62.9% (inactive) and 83.2% (active) | 19% (inactive) | 98% (active) | -11.3% (inactive) and 67.4% (inactive) | 50% (inactive) | 95% (active) | 19.4% (inactive) and 85.7% (active) | 47% (inactive) | 95% (active) | 25.2% (inactive) and 77.5% (active) | 36% (inactive) | 97% (active) | 15.2% (inactive) and 79.2% (active) | 11% (inactive) | 98% (active) | -14.4% (inactive) and 80.4% (active)
3 | COc1ccc2c(c1)c[n+](C)c1c3cc(OC)c(OC)cc3ccc21 | 17% (inactive) | 23% (inactive) | 5.2% (inactive) and 37.6% (inactive) | 23% (inactive) | 20% (inactive) | 2.8% (inactive) and 35.4% (inactive) | -21% (inactive) | 47% (inactive) | 43.2% (inactive) and 48.9% (inactive) | -12% (inactive) | -8% (inactive) | 34.6% (inactive) and 13.8% (inactive) | 8% (inactive) | 61% (inactive) | 25.9% (inactive) and 19.1% (inactive) | 16% (inactive) | 19% (inactive) | -19.9% (inactive) and 32.5% (inactive)
4 | C=CCCC(=O)O | 6% (inactive) | 7% (inactive) | 1.25% (inactive) and 2.45% (inactive) | 7% (inactive) | 2% (inactive) | -2.15% (inactive) and -0.6% (inactive) | 5% (inactive) | 3% (inactive) | -11.3% (inactive) and 4.3% (inactive) | 4% (inactive) | 4% (inactive) | 54.4% (inactive) and 5.75% (inactive) | 4% (inactive) | 1% (inactive) | 64.5% (inactive) and 9.55% (inactive) | 0% (inactive) | 2% (inactive) | -40.5% (inactive) and 0.95% (inactive)
5 | CC1=CC(=Nc2ccc(N(C)C)cc2)C=CC1=O | 1% (inactive) | 7% (inactive) | -4.05% (inactive) and 78.8% (active) | -5% (inactive) | 2% (inactive) | 10.2% (inactive) and 46.4% (inactive) | 1% (inactive) | 7% (inactive) | 21.9% (inactive) and 84.1% (active) | -3% (inactive) | -6% (inactive) | -4.55% (inactive) and 33.5% (inactive) | -1% (inactive) | -9% (inactive) | -7% (inactive) and 21.4% (inactive) | -3% (inactive) | 9% (inactive) | 16.4% (inactive) and 66.2% (inactive)
6 | Nc1cc2c(cc1Cl)[nH]c(=O)c1cc(Cl)ccc12 | 46% (inactive) | 65% (inactive) | 86.2% (active) | 27% (inactive) | 14% (inactive) | 3.6% (inactive) | 26% (inactive) | 17% (inactive) | 18.3% (inactive) | 10% (inactive) | 6% (inactive) | -0.9% (inactive) | 39% (inactive) | 10% (inactive) | -11.3% (inactive) | 38% (inactive) | 40% (inactive) | 22.6% (inactive)
7 | COc1nc(NC2OC(CO)C(O)C(O)C2O)c(Cl)c(=O)n1C (configuration not stated) | 1% (inactive) | 5% (inactive) | 17.7% (inactive) | 3% (inactive) | 0% (inactive) | 74.5% (active) | 2% (inactive) | -2% (inactive) | 87.3% (active) | 1% (inactive) | 3% (inactive) | 69.3% (inactive) | -1% (inactive) | -2% (inactive) | 71.2% (active) | -1% (inactive) | -3% (inactive) | 88.9% (active)
8 | S=c1nc[nH]c2[nH]ccc12 | -3% (inactive) | -4% (inactive) | 10.1% (inactive) | 2% (inactive) | -3% (inactive) | 0.6% (inactive) | 0% (inactive) | -2% (inactive) | -2.35% (inactive) | -2% (inactive) | -7% (inactive) | 48% (inactive) | -1% (inactive) | -6% (inactive) | -5.4% (inactive) | -1% (inactive) | 0% (inactive) | 2.8% (inactive)
9 | CCOP(=O)(OCC)C(C)(CC)NC(=O)C(C(F)(F)F)C(F)(F)F (configuration not stated) | 21% (inactive) | 21% (inactive) | -5.45% (inactive) and 2.5% (inactive) | 23% (inactive) | 13% (inactive) | -14.8% (inactive) and 4% (inactive) | 16% (inactive) | 13% (inactive) | -8.75% (inactive) and -2.6% (inactive) | 18% (inactive) | 24% (inactive) | 5.65% (inactive) and -1.65% (inactive) | 20% (inactive) | 19% (inactive) | -4.95% (inactive) and -8.05% (inactive) | 23% (inactive) | 18% (inactive) | 8.65% (inactive) and -16.8% (inactive)
